F508del corr = CFTR F508del correction in bronchial cells | CFBE cells, YFP halide quenching; stimulated with forskolin plus potentiator P3; % fluorescence drop versus neutral controls | 350,000 tested, 0.36% active | activity (quench increase), % at 7.58 µM;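 active means mean added fluorescence quench of at least 8% versus neutral control, with both replicates also reaching 8%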;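 further: cells transiently co-express mutant CFTR-F508del with the halide-sensitive YFP; corrector assay measuring rescue of mutant channel to the surface after 24 h compound exposure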
EWS-Fli block = EWS/Fli transcriptional activity inhibition; A673 NR0B1-luciferase reporter, viability-normalised; inhibition, % at 12.6 µM; 350,000 tested, 0.67% active; AID 651661;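 active means mean inhibition of at least 50% after viability correction, with every replicate also passing that limit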;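 further: firefly luciferase signal divided by Alamar Blue viability fluorescence both relative to DMSO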
PGC1a acetyl inh = PGC1a acetylation modulation, inhibitor mode; 350,000 tested, 0.17% active; AID 651687; inhibition, % at 15.6 µM; U2OS PGC1a acetylation, AlphaScreen anti-acetyl-lysine; with virally co-expressed GCN5 acetyltransferase;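 active means every replicate shows inhibition of at least 40%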;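 further: 0% = neutral control wells and 100% = positive control wells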
PAX8 reporter = PAX8 transcriptional activity inhibition. RMG-I TPO-luciferase reporter, SteadyGlo, 24 h. inhibition, % at 12.6 µM. 360,000 tested, 1.2% active. AID 652154;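 active means mean replicate inhibition at least 60% with every replicate also reaching 60%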;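 further: luciferase light reporting Pax8 driven TPO promoter activity; plate controls were median of neutral control wells for no effect and mitoxantrone controls for full effect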
Env fusion inh = inhibitors of HIV Env-mediated cell fusion | inhibition, % at 12.3 µM | 360,000 tested, 1.1% active | HeLa-JRFL Env/CEM21 cell fusion, luciferase;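 active means mean replicate inhibition score of at least 50 and every replicate individually at or above 50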;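 further: 0% = plate neutral controls and 100% = maraviroc near 300 nM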
GSIS activator = GLuc luminescence reporter in INS-1E cells, primary screen for activators of glucose-dependent secretion of insulin | INS-1E GLuc reporter insulin secretion, 2-3 h | activation, % at 16.6 µM | 370,000 tested, 0.61% active;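 active means lowest replicate activation of at least 40%, so every replicate reaches that level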;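 further: 0% = median of neutral control wells and 100% = median of IBMX positive control wells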
* marks the source's active call; other numbers are inactive results; . = no result given; [ ] = remark or other dose. This is a sample that favours compounds with a hit; in the whole collection about 2.7% have one here.

SMILES	F508del corr	EWS-Fli block	PGC1a acetyl inh	PAX8 reporter	Env fusion inh	GSIS activator
C[C@H](CO)N1C[C@H](C)[C@H](CN(C)C(=O)Cc2ccccc2)OCCCC[C@H](C)Oc2ccc(NS(=O)(=O)c3ccccc3)cc2C1=O	0	60*	21	-5	-68[16.7 µM]	-23
COc1ccc(CN(C)C[C@H]2OCCCC[C@H](C)Oc3ccc(NC(=O)Nc4ccc(C(F)(F)F)cc4)cc3C(=O)N([C@@H](C)CO)C[C@H]2C)cc1	3	67*	7	106*	8[16.7 µM]	2
CC1CCC(NC(=O)CCn2ccc3cc(S(=O)(=O)N4CCCC4)ccc32)CC1 (configuration not stated)	-2	11	-14	-21	73*	1
O=C(O)c1ccccc1C(=O)OC1CCCC2CCCC21 (configuration not stated)	-1	0	.	-32	11	.
O=C(C[C@H]1CC[C@@H](NC(=O)c2cccnc2)[C@@H](CO)O1)NCCN1CCCCC1	2	5	2	-9	-2[16.7 µM]	17
CO[C@@H](CN(C)S(=O)(=O)c1ccccc1)[C@@H](C)CN(Cc1ccccc1Cl)[C@@H](C)CO	-1	7	-12	.	.	-2
O=S(=O)(/C=C/c1ccccc1)N1CCc2ccccc2C1	0	5	-23	-3	2	20
CC(C)N1C(=O)N(c2ccc(Cl)cc2)C(C)(O)CC1(C)C (configuration not stated)	2	0	-1	-9	3	3
CCn1nc(C)cc1-c1nnc(Sc2ncc([N+](=O)[O-])s2)n1C	-9	69*	16	78*	-232	-7
COc1ccccc1NC(=O)N1CCCCN2[C@@H](CO)[C@@H](c3ccc(C#CC4CCCC4)cc3)[C@@H]2C1	-5	71*	-31	59	.	55*
c1ccc2c(-c3cccc4nccn34)cncc2c1	0	0	.	-4	55*	1
Cc1cc(C(=O)COC(=O)C2=COCCO2)c(C)n1-c1ccccc1	-4	16	.	75*	47	-1
C[C@@H]1CCCCO[C@@H](CN(C)Cc2ccc(C(=O)Nc3ccccc3N)cc2)[C@@H](C)CN([C@H](C)CO)C(=O)c2cc(NC(=O)Nc3ccc(C(F)(F)F)cc3)ccc2O1	1	-15	-9	31	.	-11
C[C@H]1CN([C@@H](C)CO)C(=O)c2cc(NS(=O)(=O)c3ccc(Cl)cc3)ccc2O[C@H]1CN(C)C(=O)NC1CCCCC1	0	12	-5	3	.	-17
C[C@H](CO)N1C[C@H](C)[C@@H](CN(C)C(=O)Nc2cccc3ccccc23)Oc2c(NC(=O)c3nc4ccccc4s3)cccc2C1=O	-7	28	0	.	.	-8
C[C@H]1CN([C@@H](C)CO)S(=O)(=O)c2ccc(-c3ccc(C(=O)N(C)C)cc3)cc2O[C@@H]1CN(C)C(=O)C1CC1	-1	1	2	.	-13[16.7 µM]	-22
O=C(c1ccccc1NS(=O)(=O)c1ccc([N+](=O)[O-])cc1[N+](=O)[O-])N1O[C@@H]2C=C[C@H]1C2	1	-11	-7	10	12	49*
Cc1ccc(-c2cc(C(=O)N/N=C/C(Br)=C/c3ccccc3)n[nH]2)o1	-1	6	-22	74*	-1	-13
CCCC#Cc1ccc2c(c1)O[C@H](CN(C)C(=O)CN(C)C)[C@H](C)CN([C@@H](C)CO)S2(=O)=O	0	-9	-2	-11	-5[16.7 µM]	-12
COc1ccccc1NS(=O)(=O)c1cc(N=N/C(C(=O)Nc2ccc(Cl)cc2)=C(/C)O)ccc1C	11*	-1	-2	3	.	19
Nc1ccn([C@@H]2O[C@H](C(=O)NCC(F)(F)F)[C@@H](O)[C@H]2O)c(=O)n1	10*	-10	6	-9	10	2
C[C@H](CO)N1C[C@H](C)[C@H](CN(C)CC2CC2)OCCCC[C@H](C)Oc2ccc(NC(=O)Nc3ccccc3)cc2C1=O	0	.	6	-1	25[16.7 µM]	8
COc1cccc(/C=N/Nc2ccc(S(=O)(=O)O)cc2)c1O	.	.	5	.	24	.
[N-]=[N+]=NCc1ccccc1C[C@]1(C(=O)N2CCOCC2)COC(c2ccc(OCCCO)cc2)=N1	-2	19	.	2	1[16.7 µM]	.

Bioassay records deposited in PubChem BioAssay by Broad Institute.
